Screens as filed in PubChem BioAssay.
NPC1 promoter act: qHTS Assay for NPC1 Promoter Activators | AID 485313, 2010 | hit rate 2.4% among 320,000 | Potency, µM (doses to about 9.22 µM), actives largely listed as activators | Huh7 NPC1 promoter luciferase reporter, 24 h; also: nearly all actives have a fitted effect of over 60% in size
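Huh7 cells stably carrying NPC1 promoter–luciferase, plated in Opti-MEM with 10% FBS for 2 h, were exposed to compound in DMSO for 24 h at 37 °C; luciferase reagent was added for 10 min and luminescence read.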
Rab9 promoter act: qHTS Assay for Rab9 Promoter Activators; Huh7 Rab9 promoter-luciferase reporter, luminescence, 24 h; Potency, µM (series often up to 9.22 µM), hits mostly activators; hit rate 2.8% among 320,000; AID 485297, 2010; also: nearly all actives have a fitted effect of over 60% in size
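Stable Rab9-luc Huh7, 1500 cells/well, 2 h settle; cmpd in DMSO, 24 h, 37 °C/5% CO2; luciferase reagent 10 min RT; luminescence.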
Luc counter: Counterscreen for Luciferase (Kinase-Glo TM) Inhibition; Luciferin 4-monooxygenase (Photuris pensylvanica), Q27757; Kinase-Glo luciferase, ATP luminescence, 8 min; Potency, µM (doses to about 38.3 µM), actives largely listed as inhibitors; hit rate 0.28% among 200,000; also: nearly all actives have a fitted effect of over 60% in size
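Substrate mix (final 50 mM imidazole pH 7.2, 50 mM KCl, 7 mM MgCl2, 10 uM ATP, 0.01% Tween 20, 0.05% BSA) plus pin-tool compound, then Kinase-Glo detection mix; 8 min ambient, luminescence read.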
FLuc modulator: qHTS profiling assay for firefly luciferase inhibitor/activator using purifed enzyme and Km concentrations of substrates (counterscreen for miR-21 project); AID 588342, 2011; Luciferin 4-monooxygenase (Photinus pyralis), P08659; purified FLuc, Km substrates, luminescence inhibition; Potency, µM (titrated, usually from 57.5 µM), hits mostly inhibitors; hit rate 6.9% among 360,000; also: nearly all actives have a fitted effect of over 55% in size
Target sequence (P08659 whole entry, looked up): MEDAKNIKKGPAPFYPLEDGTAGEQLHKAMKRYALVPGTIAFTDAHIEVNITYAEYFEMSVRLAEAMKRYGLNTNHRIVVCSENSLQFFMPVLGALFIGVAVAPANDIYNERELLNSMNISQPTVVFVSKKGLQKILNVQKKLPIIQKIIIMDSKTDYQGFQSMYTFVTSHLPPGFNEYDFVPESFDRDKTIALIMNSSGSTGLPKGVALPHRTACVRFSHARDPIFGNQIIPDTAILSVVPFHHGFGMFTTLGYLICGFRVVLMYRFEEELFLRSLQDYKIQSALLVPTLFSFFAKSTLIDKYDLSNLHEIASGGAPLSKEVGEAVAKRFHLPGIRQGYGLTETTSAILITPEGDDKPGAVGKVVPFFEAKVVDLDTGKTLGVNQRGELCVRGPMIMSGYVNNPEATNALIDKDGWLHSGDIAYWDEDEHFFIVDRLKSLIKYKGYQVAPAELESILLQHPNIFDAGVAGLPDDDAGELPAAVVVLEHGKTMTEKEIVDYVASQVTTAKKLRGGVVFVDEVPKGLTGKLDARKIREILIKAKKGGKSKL
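Purified P. pyralis luciferase (10nM final) with 10uM D-luciferin and 10uM ATP (Km levels) in 50mM Tris acetate pH 7.5, 10mM Mg acetate, 0.01% Tween-20, 0.05% BSA; qHTS 6-point titration, ~60 µM downward; luminescence read.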
SMN2 splice up: qHTS Assay for Enhancers of SMN2 Splice Variant Expression; Potency, µM (series often up to 46.1 µM), actives largely listed as activators; hit rate 2.8% among 210,000; HEK293 SMN2-luciferase splicing reporter, luminescence, 30-36 h; also: nearly all actives have a fitted effect of over 55% in size
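HEK293 cells carry an SMN2 […]–luciferase reporter in which exon 7 inclusion puts luciferase in frame. Cells were plated 10-12 h before compound addition, then incubated 30-36 h at 37C. ONE-Glo luminescence was read; sodium butyrate at 4.5 mM final served as control.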
A number is an active result; i = inactive; ? = inconclusive; nt = no result shown; [ ] = dose if it differs, or a comment. Sampled rows, rich in hits. Any-hit rate of the full collection: about 7.3%. Calls follow the shape of the dose curve; as a rule, active = well fitted curve in the direction sought with a large enough effect; inconclusive = small, poorly fitted or top-dose-only effect, or another doubt; inactive = no such curve, though single readings can be large; an effect the other way counts as inactive or inconclusive.

SMILES | NPC1 promoter act | Rab9 promoter act | Luc counter | FLuc modulator | SMN2 splice up
Cc1cc(N2CCN(c3ccccc3F)CC2)nc2cc(O)ccc12 | i | i | i | 15µM | i
COc1cc(-c2nc(-c3cccnc3)no2)cc(OC)c1OC | i | i | i | i | i
O=C1C(Cl)=C(N2CCCCC2)C(=O)C(Cl)=C1c1cnc(N2CCCCC2)s1 | i | i | i | 9.5µM | i
Cc1sc2ncn(CC(=O)Nc3ccc(F)cc3Cl)c(=O)c2c1S(=O)(=O)N1CCN(c2ncccn2)CC1 | nt | nt | nt | i | i
O=C(C#Cc1ccccc1)c1ccco1 | i | i | nt | 15µM | nt
O=C(CCCOc1ccccc1)N1CCN(c2ccc(F)cc2)CC1 | i | i | i | 26.9µM | i
Cc1ccc(CNC(=O)CCc2c(C)nn(-c3ccc(N4CCCCC4)nn3)c2C)cc1 | nt | nt | nt | i | nt
COC(=O)c1cccc(NC(=O)c2ccc3c(c2)C(=O)N(CC2CCCO2)C3=O)c1 (stereo not given) | i | i | i | 23.9µM | i
C=C1Cc2c(Cl)cc3[nH]c4c5c3c2[C@@]2(O)[C@@H]1C[C@@H]2C(C)(C)O[C@H]5[C@@H]1CC[C@@]2(O)[C@@]35O[C@@H]3[C@@H](O)[C@@H](C(=O)O)O[C@H]5CC[C@]2(C)[C@@]41C | nt | nt | nt | nt | i
COc1ccc(CC(=O)Nc2ccc(-c3noc(-c4cccc(OC)c4)n3)cc2)cc1 | i | i | i | i | i
Cc1ccc(CN2CCSc3ccc(C(=O)Nc4ccc(Cl)cc4)cc32)cc1 | nt | nt | nt | ? | 11µM
CC(=O)Nc1cccc(/C(C)=N/NC(=S)NC(C)C)c1 | i | i | i | 24µM | i
Cc1cc(SCC(=O)c2ccccc2)nc2ccccc12 | nt | nt | i[7.66 µM] | nt | i[9.22 µM]
CC(=O)Nc1ccc(/C=N/NC(=O)c2cc3ccccc3nc2C)cc1 | i | i | i | i | i
O=S1(=O)N=C(Nc2ccc(N3CCOCC3)c(Cl)c2)c2ccccc21 | ? | 3.5µM | i | 5.4µM | 13µM
Fc1ccccc1/C=N/Nc1ccc(Cl)nn1 | ? | ? | nt | 11µM | nt
COc1ccccc1NC(=S)NNC(=O)c1nn(C)c(C)c1Br | i | i | i | 15µM | i
O=C(Nc1ccc2nc(-c3cccnc3)[nH]c2c1)C12CC3CC(CC(C3)C1)C2 | i | i | i | 11µM | i
CC1=NN(c2ccccc2)C(=O)C1/C=C1/NC(=S)NC1=O (stereo not given) | i | i | nt | 17µM | nt
CCOC(=O)c1cccc(NC(=O)C2CCN(S(=O)(=O)c3c(C)noc3/C=C/c3ccc(C)cc3)CC2)c1 | nt | nt | nt | i | nt
CCCCCNC(=O)c1cc2c(=O)n3ccccc3nc2n1C | nt | nt | nt | i | nt
O=C(Nc1ccc(Cl)c(S(=O)(=O)N2CCOCC2)c1)c1ccc2c(c1)OCCO2 | i | i | i | 27µM | i
CCN(Cc1ccncc1)C(=O)CCc1nnc(CCC2CCCCC2)o1 | i | i | i | i | nt
Cc1ccccc1-c1cc2c(nn1)-c1ccccc1C2=O | 3.16µM | 3.98µM | 5.01µM | 1.35µM | ?
Clc1ccc(-c2csc(N3CCN(c4ccccc4)CC3)n2)cc1 | nt | nt | i | i | i
SMILES | NPC1 promoter act | Rab9 promoter act | Luc counter | FLuc modulator | SMN2 splice up
COc1ccc(Cl)cc1NC(=O)Cn1ccn(-c2cc(C)cc(C)c2)c(=O)c1=O | nt | nt | nt | i | nt
O=C(O)c1c[nH]c2c(ccc3[nH]cc(C(=O)O)c(=O)c32)c1=O | nt | nt | i[7.66 µM] | nt | i[9.22 µM]
CCN(CC)CCNC(=O)c1ccc2nc(CCc3ccccc3)oc2c1 | nt | nt | nt | i | nt
CCOc1ccc(-n2c(=O)c3c4c(sc3n(Cc3cccc(C)c3)c2=O)CCCC4)cc1 | nt | nt | nt | i | i
O=C(Nc1ccc(F)cc1)c1oc2ccccc2c1NC(=O)C12CC3CC(CC(C3)C1)C2 | nt | nt | nt | i | i
COc1ccc(C(=O)Nc2ccc(N3CCN(c4ccc(OC)cc4)CC3)c(C#N)c2)cc1 | i | i | i | i | 10µM
CCC(C(=O)Nc1ccc(C)c(C)c1)n1c(=O)c(C(F)(F)F)nc2ccccc21 (stereo not given) | nt | nt | nt | i | nt
O=C(/C=C/c1ccc(-c2ccccc2[N+](=O)[O-])o1)c1ccco1 | i | ? | i | 19µM | i
O=C(N/N=C/c1cccc(Oc2ccccc2)c1)c1cccc(Br)c1 | i | i | i | ? | i
NC(=O)C1CCN(c2nc(-c3cccnc3)cs2)CC1 | i | i | nt | i | nt
Cn1nccc1C(=O)NC(=S)Nc1sc2c(c1C#N)CCCCC2 | ? | ? | i | 3.8µM | i
CCC(C)N1C(=O)S/C(=C/c2ccc(N3CCOCC3)cc2C)C1=O (stereo not given) | ? | ? | i | 7.6µM | i
CN(C)c1ccc(CNC(=O)CCCN2C(=O)c3cccnc3Oc3ccc(Cl)cc32)cc1 | nt | nt | nt | i | nt
Cc1ccc(Cl)cc1N(C)C(=O)c1cc2ccc3cccnc3c2[nH]1 | nt | nt | nt | i | nt
O=C(NCc1ccc2c(c1)OCO2)c1cc(-c2ccc(Cl)cc2Cl)on1 | i | i | i | 12µM | i
COc1ccccc1CNC(=O)Cn1c(=O)oc2cc(S(=O)(=O)NCc3ccccc3)ccc21 | nt | nt | nt | i | nt
O=C(CS(=O)(=O)c1ccccc1)Nc1ccccn1 | i | i | i | i | i
N/C(=N\OC(=O)c1ccc(Cl)c(Cl)c1)c1ccccn1 | 3.16µM | 4.47µM | i | 0.757µM | 14.1µM
COc1c(C(=O)NNC(=O)c2ccccc2)csc1Br | ? | 2.8µM | nt | 11µM | nt
COC(=O)c1sccc1NC(=O)/C=C/c1c(Cl)cccc1Cl | i | ? | i | 12µM | 14.1µM
Cc1cccc(NC(=O)N2CCC(N3CCN(Cc4ccccc4)C(=O)C3=O)CC2)c1C | nt | nt | nt | i | nt
COc1ccc(-c2nc3sc(CCNC(=O)c4cccc(C(F)(F)F)c4)c(C)n3n2)cc1 | nt | nt | nt | 6.7µM | nt
O=C(Nc1ccsc1C(=O)O)c1ccccc1 | i | i | nt | 24µM | nt
CCN(CC)C(=O)c1ccc2c(c1[N+](=O)[O-])C(=O)c1ccccc1C2=O | 2.8µM | 2.2µM | i | i | 13µM
O=C(c1cc2ccccc2o1)N1CCCC1 | i | i | i | i | nt
SMILES | NPC1 promoter act | Rab9 promoter act | Luc counter | FLuc modulator | SMN2 splice up
Cc1ccc2c(c1)C(c1ccncc1)=NNC(c1ccc(F)cc1)=N2 | i | i | i | i | i
NCCOC[C@H](N)C(=O)O | nt | nt | i[7.66 µM] | nt | i[9.22 µM]
O=C(C#Cc1cccc([N+](=O)[O-])c1)c1ccccc1 | i | i | i | ? | i
Cc1cccc(Nc2nnc(SCC(=O)c3c(N)n(C4CC4)c(=O)[nH]c3=O)s2)c1 | i | i | nt | ? | nt
CCOC(=O)Cn1c(=O)cc(C(F)(F)C(F)(F)F)c2c(C)nn(CC)c21 | nt | nt | nt | i | nt
COc1ccccc1CCNC(=O)c1ccc(Br)s1 | i | i | nt | 13µM | nt
Cc1cc(N2CCN(c3ccccc3)CC2)n2cc(-c3ccccc3)nc2n1 | i | i | i | 24µM | i
CN(C)c1ccc(-c2nc(N3CCNCC3)c3ccccc3n2)cc1 | nt | nt | i | nt | 11µM
O=C(Nc1ccccn1)c1ccc(S(=O)(=O)N2CCCCC2)cc1 | ? | ? | nt | 13µM | nt
Cc1ccc(-c2nc(CCNC(=O)c3ccc(C)c(C)c3)cs2)cc1 | nt | nt | nt | 24µM | nt
Cn1c(=O)c2c(SCC(=O)NCc3ccco3)nc(-c3ccccc3F)nc2n(C)c1=O | nt | nt | nt | i | nt
NC(=O)C1CCN(C(=O)CSc2nc3ccccc3s2)CC1 | i | i | i | i | i
COc1ccc(C2CC(=O)c3cc(-c4nc(-c5cccc([N+](=O)[O-])c5)cs4)c(=O)n(-c4ccccc4N)c3C2)cc1 (stereo not given) | nt | nt | nt | i | i
COc1cc(/C=N/NC(=O)CC2(C)OCCCO2)ccc1OCc1ccccc1 | i | i | i | ? | i
